# Test results taken from PubChem BioAssay.
# Active and inactive are the calls of the source.
# Experiments:
# [1] = E. coli DRC41 culture turbidity changes, primary screen, E. coli filamentation inducer project, strain DRC41, OD650, 48 h (AID 1152);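 further: E. coli MC1000 strain DRC41 lacking acrAB efflux pump and sulA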; conditions: E. coli DRC41 (acrAB sulA), higher = more signal, called active from +8 up or from −8 down
# [2] = small-molecule binders of probe aLefty1, primary screen, biochemical, small-molecule microarray, 635/667 nm fluorescence (AID 1153); conditions: higher = more signal;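 further: score merges spot fluorescence with signal-to-noise ratio from the scanned slide images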
# [3] = PSAC antagonists in infected red cells, primary screen, cell-based, P. falciparum Indochina, OD700, 1 h (AID 1154); conditions: P. falciparum Indochina infected RBC osmotic lysis, higher = more signal, called active from +8 up or from −8 down
# [4] = PSAC antagonists in infected red cells, primary screen, cell-based, P. falciparum Indochina, OD700, 2 h (AID 1155);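 further: lysis reports solute entry through the parasite surface anion channel PSAC; channel blockers reduce lysis of infected cells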; conditions: P. falciparum Indochina infected erythrocytes, osmotic lysis OD700; higher = more signal, called active from +8 up or from −8 down
# [5] = osmotic lysis modulators in infected erythrocytes, primary screen, PSAC antagonist project, cell-based, P. falciparum Indochina, OD700, 3 h (AID 1156); conditions: higher = more signal, called active from +8 up or from −8 down
# [6] = PSAC antagonists in infected red cells, primary screen, cell-based, P. falciparum Indochina, OD700, 18 h (AID 1157); conditions: P. falciparum Indochina infected erythrocytes, osmotic lysis OD700, 18 h; higher = more signal, called active from +8 up or from −8 down
# [7] = modulators of S6 phosphorylation in cells, primary screen, cell-based, A549, cytoblot, luminescence, serum-stimulated (AID 1158); conditions: A549 phospho-S6 cytoblot, 5 h, higher = more signal;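 further: serum-stimulated A549 lung adenocarcinoma cells; signal is phosphorylated S6 detected by cytoblot immunostaining with HRP secondary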
# [8] = target: NADPH oxidase 2 (Homo sapiens) (UniProt P04839); test: NOX2-dependent H2O2 signal modulators, primary screen, NOX inhibitor project, cell-based, HEK293-NOX2, PMA-stimulated, Amplex Red fluorescence (AID 1159); conditions: 45 min, higher = more signal, called active from +8 up or from −8 down; further: test concentration not given here
# Chain of NADPH oxidase 2 (Homo sapiens) (P04839 whole entry, looked up): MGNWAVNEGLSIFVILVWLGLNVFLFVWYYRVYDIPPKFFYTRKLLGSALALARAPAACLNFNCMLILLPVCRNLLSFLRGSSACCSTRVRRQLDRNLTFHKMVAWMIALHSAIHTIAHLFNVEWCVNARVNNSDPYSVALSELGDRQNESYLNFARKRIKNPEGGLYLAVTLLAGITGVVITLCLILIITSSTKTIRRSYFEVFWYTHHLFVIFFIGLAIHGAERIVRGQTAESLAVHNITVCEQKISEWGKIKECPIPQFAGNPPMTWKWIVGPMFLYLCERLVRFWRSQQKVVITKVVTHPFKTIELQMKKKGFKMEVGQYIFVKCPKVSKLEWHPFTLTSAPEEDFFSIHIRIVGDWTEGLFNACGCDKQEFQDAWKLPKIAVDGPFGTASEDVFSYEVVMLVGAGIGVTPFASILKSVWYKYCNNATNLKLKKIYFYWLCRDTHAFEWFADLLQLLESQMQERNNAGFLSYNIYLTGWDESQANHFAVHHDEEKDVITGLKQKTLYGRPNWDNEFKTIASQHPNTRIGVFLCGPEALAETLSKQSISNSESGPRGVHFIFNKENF
# [9] = target: NADPH oxidase 4 (Homo sapiens) (UniProt Q9NPH5); test: NOX4-dependent H2O2 signal modulators, primary screen, NOX inhibitor project, cell-based, HEK293-NOX4, tetracycline-induced, Amplex Red fluorescence (AID 1160); conditions: 45 min, higher = more signal, called active from +8 up or from −8 down
# Chain of NADPH oxidase 4 (Homo sapiens) (Q9NPH5 whole entry, looked up): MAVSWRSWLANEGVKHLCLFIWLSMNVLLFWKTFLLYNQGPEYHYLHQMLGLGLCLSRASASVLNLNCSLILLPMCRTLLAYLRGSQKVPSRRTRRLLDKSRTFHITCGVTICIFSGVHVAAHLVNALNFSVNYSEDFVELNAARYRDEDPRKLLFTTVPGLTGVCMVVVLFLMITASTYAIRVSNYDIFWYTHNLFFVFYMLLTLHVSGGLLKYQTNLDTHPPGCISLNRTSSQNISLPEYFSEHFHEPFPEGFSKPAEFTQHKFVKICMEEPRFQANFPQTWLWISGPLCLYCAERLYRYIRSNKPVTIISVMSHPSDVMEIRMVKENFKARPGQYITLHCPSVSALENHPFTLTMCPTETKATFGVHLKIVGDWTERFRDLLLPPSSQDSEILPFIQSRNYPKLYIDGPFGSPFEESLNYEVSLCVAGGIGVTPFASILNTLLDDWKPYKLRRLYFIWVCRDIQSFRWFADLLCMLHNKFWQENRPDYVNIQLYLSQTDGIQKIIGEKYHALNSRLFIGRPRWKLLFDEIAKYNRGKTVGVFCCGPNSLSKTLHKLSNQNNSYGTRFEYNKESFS
# [10] = target: NADPH oxidase 5 (Homo sapiens) (UniProt Q96PH1); test: NOX5-dependent H2O2 signal modulators, primary screen, NOX inhibitor project, cell-based, HEK293-NOX5, Amplex Red fluorescence (AID 1161); conditions: HEK293-NOX5, ionomycin, 45 min, higher = more signal
# Chain of NADPH oxidase 5 (Homo sapiens) (Q96PH1 whole entry, looked up): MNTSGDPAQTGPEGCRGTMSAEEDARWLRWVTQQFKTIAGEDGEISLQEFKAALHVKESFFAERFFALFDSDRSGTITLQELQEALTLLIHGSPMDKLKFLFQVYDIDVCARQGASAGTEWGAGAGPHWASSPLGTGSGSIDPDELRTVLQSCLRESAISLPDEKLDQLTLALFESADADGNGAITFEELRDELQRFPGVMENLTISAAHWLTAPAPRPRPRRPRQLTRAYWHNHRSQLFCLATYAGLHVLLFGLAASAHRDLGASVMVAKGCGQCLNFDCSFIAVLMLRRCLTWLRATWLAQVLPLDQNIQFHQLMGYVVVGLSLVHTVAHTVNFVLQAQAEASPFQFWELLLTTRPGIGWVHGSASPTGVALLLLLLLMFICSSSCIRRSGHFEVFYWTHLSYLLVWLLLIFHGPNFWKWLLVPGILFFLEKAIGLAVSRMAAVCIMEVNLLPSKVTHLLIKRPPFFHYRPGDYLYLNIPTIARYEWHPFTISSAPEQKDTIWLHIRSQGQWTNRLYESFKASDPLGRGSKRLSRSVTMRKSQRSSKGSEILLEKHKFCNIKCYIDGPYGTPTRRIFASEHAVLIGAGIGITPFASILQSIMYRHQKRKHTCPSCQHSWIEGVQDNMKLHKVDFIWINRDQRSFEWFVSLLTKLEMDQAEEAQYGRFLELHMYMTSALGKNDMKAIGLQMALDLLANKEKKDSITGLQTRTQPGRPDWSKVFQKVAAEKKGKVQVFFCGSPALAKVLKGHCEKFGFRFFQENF
# [11] = A549 cell viability effects, profiling panel, calcein-AM fluorescence, 48 h, basal (AID 1162); conditions: higher = more signal; further: test concentration not given here
# [12] = adipocyte viability effects, profiling panel, cell-based, 3T3-L1 adipocytes, calcein-AM fluorescence, 48 h, basal (AID 1163); conditions: 3T3-L1 adipocytes viability, higher = more signal; further: test concentration not given here
# [13] = HepG2 cell viability effects, profiling panel, calcein-AM fluorescence, 48 h, basal (AID 1164); conditions: higher = more signal; further: test concentration not given here
# [14] = MM1S cell viability effects, profiling panel, calcein-AM fluorescence, 48 h, basal (AID 1165); conditions: higher = more signal;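 further: viability of MM1S multiple myeloma cells under basal unstimulated conditions; test concentration not given here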
# [15] = basal RPMI8226 viability, no added stimulus, profiling panel, cell-based, calcein-AM fluorescence, 48 h, PK04 Diversity Set (AID 1166); conditions: RPMI8226 myeloma viability, higher = more signal;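 further: cells grown under basal conditions without added stimulus; test concentration not given here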
# [16] = basal HepG2 mitochondrial membrane potential changes, profiling panel, cell-based, JC-1 fluorescence, 24 h, 100 nL compound (AID 1167); conditions: higher = more signal; further: test concentration not given here
# [17] = basal 3T3-L1 adipocyte mitochondrial potential changes, profiling panel, cell-based, JC-1 fluorescence, 3T3-L1 adipocytes, 24 h, 100 nL compound (AID 1168); conditions: JC-1 mitochondrial fluorescence, higher = more signal, called active from +8 up or from −8 down; further: test concentration not given here
# [18] = basal RPMI8226 mitochondrial membrane potential changes, profiling panel, cell-based, JC-1 fluorescence, 24 h, 100 nL compound (AID 1169); conditions: RPMI8226 myeloma, JC-1 mitochondrial potential fluorescence, higher = more signal; further: test concentration not given here
# [19] = basal MM1S mitochondrial membrane potential changes, profiling panel, cell-based, JC-1 fluorescence, 24 h, 100 nL compound (AID 1170); conditions: higher = more signal; further: test concentration not given here
# [20] = A549 lung cancer cell viability effects, profiling panel, resazurin fluorescence, 24 h, PK04 Diversity Set (AID 1171); conditions: higher = more signal, called active from +8 up or from −8 down; further: test concentration not given here
SMILES,z-score [1],composite z-score [2],z-score [3],z-score [4],z-score [5],z-score [6],z-score [7],z-score [8],z-score [9],z-score [10],z-score [11],z-score [12],z-score [13],z-score [14],z-score [15],z-score [16],z-score [17],z-score [18],z-score [19],z-score [20]
COCCOC(=O)N1C(=O)[C@@]2(c3cc(C#CC4(O)CCCCCC4)ccc31)[C@H](c1ccc(OCCO)cc1)N1[C@H](c3ccccc3)[C@H](c3ccccc3)OC(=O)[C@H]1[C@@H]2C(=O)N1CCCCCCC1,0.148 (inactive),2.52,2.18 (inactive),2.02 (inactive),0.736 (inactive),1.02 (inactive),0.49,0.707 (inactive),-1.45 (inactive),0.0377,-0.359,2.14,0.292,-0.834,-1.78,-1.1,-2.25 (inactive),-0.468,-1.08,-0.557 (inactive)
CCOC(=O)C1=CCC(c2cc3ccccc3[nH]2)N(S(=O)(=O)c2ccccc2[N+](=O)[O-])C1 (stereo not given),-0.485 (inactive),-0.391,4.73 (inactive),0.822 (inactive),-0.217 (inactive),0.631 (inactive),-0.146,0.269 (inactive),-0.546 (inactive),0.731,0.0857,-0.913,0.527,0.277,-0.467,1.17,-0.433 (inactive),-0.366,-1.61,-0.869 (inactive)
COC(=O)[C@]1(CO)N=C(c2ccc(OCCCO)cc2)O[C@@H]1c1ccccc1CN=[N+]=[N-],0.699 (inactive),-0.0626,7.47 (inactive),0.731 (inactive),1.34 (inactive),0.497 (inactive),-0.405,-0.259 (inactive),-0.0289 (inactive),0.234,0.0394,0.131,0.422,0.28,0.0032,-0.253,0.039 (inactive),0.00663,0.0223,-0.49 (inactive)
C=CC[C@@]12N=C(c3ccc(OCCCO)cc3)O[C@@H]1c1ccccc1N(Cc1ccccc1)C2=O,1.04 (inactive),1.47,31.3 (active),28.1 (active),3.1 (inactive),2.31 (inactive),-0.0677,-0.812 (inactive),-0.091 (inactive),-1.59,-0.395,0.555,-1.48,-3.4,-4.23,0.394,2.91 (inactive),-1.25,-0.934,-1.1 (inactive)
C=CCNC(=O)[C@@H]1[C@H]2C(=O)O[C@H](c3ccccc3)[C@H](c3ccccc3)N2[C@H](c2ccc(O)cc2)[C@@]12C(=O)Nc1ccc(C#CC3(O)CCCCCC3)cc12,-0.418 (inactive),-0.196,2.35 (inactive),0.275 (inactive),0.0479 (inactive),0.778 (inactive),-0.339,0.948 (inactive),0.534 (inactive),1.19,-1.04,0.889,-0.522,-1.67,-3.93,-2.28,-0.41 (inactive),-0.748,-0.188,0.0696 (inactive)
COc1cc2c(cc1O)C(c1ccc(CN3CCCC3)cc1)N(Cc1cccc(OC(F)(F)F)c1)CC2 (stereo not given),-4.5 (inactive),-0.131,12.3 (active),2.62 (inactive),-0.608 (inactive),1.14 (inactive),-0.223,-8.71 (active),-4.77 (inactive),-6.04,-4.78,0.0154,-5.64,-3.22,-4.48,-3.43,1.04 (inactive),-0.955,-2.64,-4.45 (inactive)
CCCCN1CC=CC23O[C@@H]4/C=C\CCC(C)OC(=O)C4[C@H]2C(=O)N(C(C)CO)[C@@H]3C1=O (stereo not given in full),0.0581 (inactive),-0.331,1.82 (inactive),-0.0918 (inactive),1.19 (inactive),0.16 (inactive),-0.0969,0.809 (inactive),-0.42 (inactive),1.27,-0.425,-0.708,0.201,0.646,-0.474,-0.318,-0.382 (inactive),-0.726,-1.13,-0.016 (inactive)
CC(=O)n1cc(C(O)C2C=CC3C(=O)N(c4ccccc4)C(=O)C3N2Nc2ccccc2F)c2ccccc21 (stereo not given),0.506 (inactive),-0.147,8 (active),1.04 (inactive),0.0784 (inactive),-0.0595 (inactive),0.988,-1.82 (inactive),-3.23 (inactive),-0.614,0.512,0.23,-0.798,-0.834,-0.056,-0.69,-1.2 (inactive),0.408,-1.41,0.423 (inactive)
CC(C)C[C@H]1NC(=O)[C@@H](C)NC(=O)[C@@]23C(=O)N[C@@H](Cc4ccccc4)C2[C@H](C)[C@@]2(C)O[C@H]2C3/C=C/C/C=C\CNC1=O (stereo not given in full),-0.743 (inactive),-0.431,0.522 (inactive),-0.437 (inactive),-0.435 (inactive),-0.111 (inactive),-0.175,-0.115 (inactive),1.11 (inactive),0.407,0.65,0.305,-0.363,-0.256,-0.64,-0.553,0.023 (inactive),0.471,0.191,-0.0639 (inactive)
